PubChem BioAssay AID588790 (National Center for Advancing Translational Sciences (NCATS), 2011)
In all, about 1,200 compounds went through this assay and about 85 (7%) were called active. The call rests on the fitted dose curve. The entries come from a sample that favours actives as a whole. Where a call stands in place of a potency, no number is given.

What follows are molecules tested against Beta-2 adrenergic receptor (Homo sapiens) (UniProt P07550) (assay: qHTS assay of beta-arrestin-biased ligands of beta2-adrenergic receptor: Hit Validation with GloSensor). Conditions: W9-Glo22F cells, GloSensor cAMP luminescence, beta2AR agonism; activation: at 46.1 µM (top of the series).
Chain of Beta-2 adrenergic receptor (Homo sapiens) (P07550 whole entry, looked up): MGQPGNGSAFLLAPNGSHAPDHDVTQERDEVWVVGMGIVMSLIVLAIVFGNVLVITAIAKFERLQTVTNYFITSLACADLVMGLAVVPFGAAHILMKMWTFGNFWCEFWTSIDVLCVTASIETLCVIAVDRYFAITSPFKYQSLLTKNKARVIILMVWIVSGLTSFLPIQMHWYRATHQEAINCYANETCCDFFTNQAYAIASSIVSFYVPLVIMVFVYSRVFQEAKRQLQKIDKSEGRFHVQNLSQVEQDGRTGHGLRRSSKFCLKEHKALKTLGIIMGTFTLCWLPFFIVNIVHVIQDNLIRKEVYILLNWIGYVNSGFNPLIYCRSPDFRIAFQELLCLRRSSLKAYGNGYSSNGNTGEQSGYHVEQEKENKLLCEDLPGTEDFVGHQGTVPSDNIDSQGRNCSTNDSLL
Procedure, shortened: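 W9-Glo22F cells plated and incubated overnight at 37 deg C, 5% CO2, then compounds pinned in. GloSensor reagent added, 10 min at room temperature, luminescence read.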
Potency means the concentration at half of the fitted maximal effect.

Compound | Potency
COCCCN=C1NN=C(c2cc(C)n(-c3ccccc3)c2C)CS1 | inactive
COC(=O)C1=C(C)N(Cc2ccc(C)cc2)C(=O)/C1=C\c1ccc(O)c(OC)c1 | inactive
Cc1[nH]c2ccccc2c1C(=O)C(C)OC(=O)c1ccc(NC(=O)CC#N)cc1 (stereo not drawn) | inactive
Cc1ccc2cccc(SCC(=O)NCC#N)c2n1 | inactive
CCOc1ccc(/C(CCC(=O)O)=N/NC(=S)NCCc2ccccc2)cc1 | inactive
O=S(=O)(N1CCOCC1)N1CCOCC1 | inactive
N/C(=C\C(=O)c1cc(Cl)ccc1O)C(Cl)(Cl)Cl | 23.1 µM (active)
C[C@H](CO)N1C[C@H](C)[C@@H](CN(C)Cc2ccccc2)Oc2c(NC(=O)Cc3ccccc3)cccc2C1=O | inactive
CC(C)CC(=O)NC(=S)Nc1ccc(Cl)cn1 | inactive
CCN(CC)C(=O)[C@H]1CC(CC(=O)NCc2ccc(OC)c(OC)c2)C(=O)N2CCc3c([nH]c4ccccc34)[C@]12C (stereo partly drawn) | inactive
CC(=O)Oc1ccc2cc(-c3ccccc3)c(=O)oc2c1 | inactive
O=C(O)CC1S/C(=N/N=C2CCCCC2)N(c2ccccc2)C1=O (stereo not drawn) | inactive
Clc1ccccc1C1Nc2cccc3cccc(c23)N1 | inactive
C/C(=N\NC(=S)NC1CCCCC1)c1ccc(C)o1 | inactive
O=C(COc1ccc2ccccc2c1)Nc1ccc(Br)cc1C(=O)O | inactive
C/C(=N\NC(=S)NC(C)C)c1ccc(Cl)s1 | inactive
C/C(Cl)=C\Cn1c(O)c(N=NC(N)=S)c2ccccc21 | inactive
CCC(NC(C)C)C(O)c1ccc(O)c2[nH]c(=O)ccc12 (stereo not drawn) | 0.0058 µM (active)
CCCOCc1ccc(O)c2ncccc12 | inactive
Oc1ccc(/C=N/NC(=S)NC2CC3CCC2C3)cc1 (stereo not drawn) | inactive
O=C(O)C12CC3CC(C1)CC(n1ncc(N4CCN(c5ccccc5)CC4)c(Cl)c1=O)(C3)C2 | inactive
CN(C(=O)CSc1ccncc1)C1CCCN(Cc2ccccc2F)C1 (stereo not drawn) | inactive
O=C1c2ccccc2[C@@H]2C[C@@H](O)[C@H](Nc3cccc4ccccc34)CCN12 | inactive

Compound | Potency
C/C(=N\NC(=S)NC1CCCCC1)c1cccs1 | inactive
C[C@H](C(=O)CC(=O)OC(C)(C)C)[C@H](O)c1ccccc1 | inactive
CN1CCN(C(=S)NC(=O)c2ccc(Br)cc2)CC1 | 10.3 µM (active)
Fc1ccccc1/C=N/Nc1ncnc2ccccc12 | inactive
CCCCCCCCN1C(=O)N(C)C(N(O)C(=O)NC)C1(C)C (stereo not drawn) | inactive
CC(C)C(=O)N1CCC2(CC1)Oc1ccc(Cl)cc1C(=O)C21CC(c2ccccc2)=NO1 (stereo not drawn) | inactive
CCOc1ccc(C(=O)Nc2ccccc2OC(F)F)cc1 | inactive
Cc1ccc(CNc2ccc(O)cc2)cc1 | inactive
COc1cc(/C=C2\CC/C(=C\c3ccc(OCCO)c(OC)c3)C2=O)ccc1OCCO | 18.4 µM (active)
COc1cccc(/C=N/Nc2nc(-c3cccnc3)nc3ccccc23)c1 | inactive
COc1ccccc1NC(=S)N/N=C1\CC(C)(C)Oc2ccc(O)cc21 | inactive
O=C(NCCOc1cccnc1)C1CCC(=O)N(Cc2ccccc2F)C1 (stereo not drawn) | 9.2 µM (active)
O=C(/C=C/c1ccc(F)cc1)NC(=S)N1CCN(Cc2ccccc2)CC1 | inactive
CC/C(=N\NC(=S)NC(C)C)c1ccc(OC)c(OC)c1 | 23.1 µM (active)
C=CCn1c(-c2ccccc2)c[nH]c1=S | inactive
Cc1cccnc1NCc1ccc(O)c2ncccc12 | inactive
CC1(C)C/C(=N\NC(=S)Nc2ccccc2F)c2cc(O)ccc2O1 | inactive
Cc1cc(/C=N/NC(N)=S)c(C)n1-c1ccc(Cl)cc1 | inactive
COCCNC(=S)N/N=C(\C)c1ccc(Cl)c(Cl)c1Cl | inactive
COc1ccc(-c2cc(C(F)(F)F)nc(SCC(=O)NCc3ccco3)n2)cc1OC | 13 µM (active)
COc1ccc(NS(=O)(=O)c2ccc3oc(SC4CCOC4=O)nc3c2)cc1 (stereo not drawn) | inactive
COc1ccc(Nc2cc(Nc3cccc(OC)c3)ncn2)cc1 | inactive
O=C(NCCN1CCOCC1)c1ccccc1Cl | 20.6 µM (active)

Compound | Potency
Cc1ccc(NC(=S)N2CCn3cccc3C2c2cccnc2)cc1 (stereo not drawn) | inactive
Oc1[nH]c2ccc(Br)cc2c1N=NC(=S)NCC1CCCO1 (stereo not drawn) | inactive
O=C(Nc1nc(-c2ccccn2)cs1)Nc1ccc(F)cc1F | inactive
CC1=NN(C(N)=S)C(=O)C1N=Nc1cccc(C)c1 (stereo not drawn) | inactive
CC(c1ccccc1)n1c(-c2ccc(C(C)(C)C)cc2)n[nH]c1=S (stereo not drawn) | inactive
C=C(C)CNC(=S)N/N=C/c1ccco1 | inactive
O=C1NC2(C=Cc3c(ccc4ccccc34)O2)Oc2ccccc21 (stereo not drawn) | inactive
O=C(Oc1c(-c2ccco2)oc2ccccc2c1=O)c1cccnc1 | 32.6 µM (active)
COc1cc(/C=C2\SC(=N)N(c3ccc4c(c3)OCO4)C2=O)cc(OC)c1O | 20.6 µM (active)
Cc1cc(C)nc(-n2nc(C)cc2NC(=O)CNC2CCCCC2)n1 | inactive
COc1ccc(NC(=S)N2CCc3ccccc3C2)cc1 | inactive
NC(=S)NN=C(c1ccccc1)c1ccccc1 | inactive
O=[N+]([O-])c1ccc(O)c2ncccc12 | inactive
Cc1cc(N2Cc3ccccc3C2)ccc1C=O | inactive
COc1c(-c2ccc(O)c(O)c2)oc2cc(O)cc(O)c2c1=O | 20.6 µM (active)
O=[N+]([O-])c1cc(Br)cc(C=Nc2ccc3c(c2)OCO3)c1O | inactive
COc1ccccc1-c1cc(C(=O)N2CCN(c3ccccc3OC)CC2)no1 | inactive
Cc1ccc(/C(=N/Nc2ncnc3ccccc23)C(=O)O)cc1 | inactive
Cc1cccc(N=C2NC(=O)/C(=C/c3cccs3)S2)c1 | 1.03 µM (active)
COCCNC(=S)N/N=C(\C)c1ccccc1F | 29.1 µM (active)
CCCCCOCC1CC(C/C(C)=N/NC(N)=S)C(=O)O1 (stereo not drawn) | inactive
O=C(CC(=O)Nc1cccc(F)c1)Nc1cccc(F)c1 | inactive
